KDM5B inh: KDM5B demethylase inhibition; Q9UGL1; KDM5B demethylase, FDH-coupled NADH fluorescence (FDH is formaldehyde dehydrogenase); Potency, µM (titrated, usually from 57.7 µM), most hits filed as inhibitors; 2.6% of 220,000 active; AID 1347165; active = well fitted inhibition curve with a large enough effect; note: 0% is about no effect; nearly all actives have a fitted effect of over 70% in size
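Measured: NADH fluorescence change, 30 min, RT. System: KDM5BΔAP 200 nM final, H3K4me3 peptide, α-KG, Fe(II), ascorbate, NAD⁺ plus FDH, pH 7.5 HEPES. Compounds: titrated, 10 min pre-incubation with enzyme.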
Numbers without * were called inactive; i = inactive. Shown is part of a subset that was picked to be rich in hits. Potency is the fitted concentration of half-maximal effect.

SMILES	KDM5B inh
COc1cncc(NC(=O)C2=NO[C@@H]3CN(CC4CC4)C[C@H]23)c1	i
COc1cc2c(cc1OCc1ccccc1)N(C(=O)c1c[nH]c3ccccc13)CC21CCN(C)CC1	i
Cc1ccccc1NC(=O)c1cn(Cc2ccccc2)nn1	i
N#Cc1cccc(-c2ccc3n(c2=O)C[C@H]2C[C@@H]3CN(C(=O)c3ccc(F)cc3)C2)c1	31.6µM*
COc1cc2c(cc1OC1CCCC1)NC(=O)C21CCN(C(=O)Cc2ccccc2)CC1	i
Cc1cccc(OCC(=O)N2CCN(CCc3ccccn3)CC2)c1	i
COc1cc(C2SCC(=O)Nc3c2c(C)nn3-c2ccc(C)cc2)ccc1O (configuration not stated)	i
COc1cc2c(cc1Oc1cccc(N(C)C)c1)NC(=O)C21CCN(CC2CC2)CC1	i
O=C1/C(=C\c2ccc(Br)cc2)N2CCC1CC2	i
O=C1NC2(CCN(Cc3cccnc3)C2)OCc2ccccc21 (configuration not stated)	i
O=c1ccc(-c2cccs2)c2n1C[C@H]1C[C@@H]2CN(S(=O)(=O)c2cccs2)C1	31.6µM*
Cc1ncsc1CCC(=O)N1C[C@@H](c2ccccc2)[C@@H]2[C@H]1C1CCN2CC1	i
O=C1N(Cc2ccccn2)C[C@H]2CN(C3CCOCC3)CCN12	i
CC(C)N1CCC(NC(=O)c2cn(Cc3ccccc3)c3ccccc23)CC1	i
O=C1NC2(CCN(Cc3ccccn3)C2)OCc2ccccc21 (configuration not stated)	39.8µM*
COc1ccccc1C(=O)N1CCC2(CC1)c1nccn1-c1ccccc1CN2CC(C)C	i
C=CCN(C)C[C@H]1CN2CC[C@H]1C[C@@H]2CNC(=O)Nc1ccccc1	i
COc1cc2c(cc1Oc1ccccc1)NC(=O)C21CCN(CC2CC2)CC1	i
CS(=O)(=O)N1C[C@H]2CCN(Cc3ccc[nH]3)C[C@H]21	14.1µM*
COc1ccc(-c2ccc(=O)n3c2[C@@H]2C[C@@H](CN(C(=O)NC4CCCCC4)C2)C3)cc1	i
O=c1ccc(-c2cncnc2)c2n1C[C@H]1C[C@@H]2CN(S(=O)(=O)c2ccccc2)C1	i
O=C(c1cnccn1)N1C[C@@H]2C[C@H](C1)c1c(-c3ccccc3)ccc(=O)n1C2	i
O=C1NC2(CN(Cc3ccccn3)C2)Oc2ccccc21	i
Cc1ccc(-n2c(/C=C/c3ccc(Br)s3)nc3ccccc3c2=O)cc1C	i
CCCS(=O)(=O)Nc1ccc(=O)n2c1[C@@H]1C[C@@H](CN(C(=O)COc3ccccc3)C1)C2	31.6µM*
SMILES	KDM5B inh
CC[C@H]1CN2CC[C@H]1C[C@@H]2CNC(=O)N1CCOCC1	i
O=C(NC1CCCCC1)N1C[C@@H]2C[C@H](C1)c1ccc(C3CCCCC3)c(=O)n1C2	39.8µM*
Cc1[nH]c2c(C)cccc2c1C(O)CN1CCCCC1 (configuration not stated)	i
COc1cc(/C=C2/C(=O)NC(=O)N(c3ccc(C)cc3)C2=O)cc(OC)c1OC	i
Cc1ccc(COc2ccc(CC(C)N)cc2)cc1 (configuration not stated)	i
Cn1nc(-c2ccc(F)cc2)cc1[C@H]1CN2CC[C@H]1C[C@@H]2CNC(=O)Nc1cccc(C#N)c1	i
Cn1nccc1CN1CCCC2(CC(c3ccccn3)=NO2)C1 (configuration not stated)	i
Cn1cc(C(=O)OCC(=O)NC(C)(C)C)c2ccccc21	i
N#Cc1cccc(-c2ccc3n(c2=O)C[C@H]2C[C@@H]3CN(C(=O)Nc3ccccc3)C2)c1	35.5µM*
Cc1ccccc1OCC(=O)N1CCN(Cc2nc(N)c3ccccc3n2)CC1	i
COc1cc2c(cc1OC1CCCC1)NC(=O)C21CCN(Cc2ccccc2)CC1	i
O=C(c1ccncc1)N1CC2CCC(C1)N2Cc1cccs1	i
C[S+](=O)([O-])N1C2CCC1CN(Cc1cccnc1)C2	i
O=C(Nc1ccc2n(c1=O)C[C@H]1C[C@@H]2CN(C(=O)NC2CCCCC2)C1)c1ccccn1	i
COCCn1c(C)cc(C(=O)NC2CCc3nnc(C)n3CC2)c1C (configuration not stated)	i
COc1cc2c(cc1Oc1cccc(N(C)C)c1)NC(=O)C21CCN(Cc2ccccc2)CC1	i
Cn1cc(C(=O)OCC(=O)NC(=O)NC2CCCC2)c2ccccc21	i
COc1cc2c(cc1Oc1ccccc1)NC(=O)C21CCN(Cc2cccnc2)CC1	i
O=C1CO[C@H]2CN(Cc3cccnc3)C[C@H]2N1c1ccccc1	i
CC12CNCC(C)(CNC1)C2=O	i
O=C(Nc1ccccc1)N1C[C@@H]2C[C@H](C1)c1c(-c3cncnc3)ccc(=O)n1C2	i
Cc1ccccc1-c1ccc2n(c1=O)C[C@H]1C[C@@H]2CN(C(=O)NC2CCCCC2)C1	35.5µM*
O=C(Nc1cccc(F)c1)N1C[C@@H]2C[C@H](C1)c1c(-c3ccc(Cl)cc3)ccc(=O)n1C2	i
COc1ccc(-c2cc([C@H]3CN4CC[C@H]3C[C@@H]4CNC(=O)NC(C)C)nc(C)n2)cc1OC	31.6µM*
Cn1nc(-c2ccccc2)cc1[C@H]1CN2CC[C@H]1C[C@@H]2CNS(C)(=O)=O	i
SMILES	KDM5B inh
O=C(CN1C(=O)CN=C(c2ccccc2F)c2cc(Cl)ccc21)Nc1ccccc1C(F)(F)F	i
CCc1cnc(N2CCC3(CC2)C(=O)Nc2cc(Oc4ccccc4)c(OC)cc23)nc1	31.6µM*
Cn1nccc1CN1CCC2(CC1)C(=O)Nc1ccccc12	i
Cc1cc(O)c2c(C)c(CC(=O)N3CCN(Cc4ccccc4)CC3)c(=O)oc2c1	i
CCNC(=O)NC[C@H]1C[C@@H]2CCN1C[C@@H]2c1cc(-c2ccc(OC)c(OC)c2)nn1C	i
COc1ccc(-c2cc([C@H]3CN4CC[C@H]3C[C@@H]4COC(=O)NC(C)C)n(C)n2)cc1OC	i
O=c1ccc(-c2ccc(Cl)cc2)c2n1C[C@H]1C[C@@H]2CN(S(=O)(=O)c2ccccc2)C1	i
CC1CCN(CC2CCCCCN2C(=O)Cc2ccccc2)CC1 (configuration not stated)	i
COc1cc2c(cc1Oc1cccc(N(C)C)c1)NC(=O)C21CCN(c2ncc(F)cn2)CC1	31.6µM*
COc1cc2c(cc1OC1CCCC1)NC(=O)C21CCN(c2ncccn2)CC1	i
COc1cc2c(cc1OC1CCCC1)NC(=O)C21CCN(c2ncc(C(C)C)cn2)CC1	35.5µM*
COc1cc2c(cc1OC1CCCC1)NC(=O)C21CCN(Cc2nccn2C)CC1	i
N#Cc1cccc(-c2ccc3n(c2=O)C[C@H]2C[C@@H]3CN(C(=O)CSCC(=O)O)C2)c1	35.5µM*
O=C(c1ccc2c(c1)N(Cc1ccc(F)cc1)C(=O)c1ccccc1S2)N1CCC2(CC1)OCCO2	i
Cc1nc(C2CCCC2)cc([C@H]2CN3CC[C@H]2C[C@@H]3CNC(=O)c2ccco2)n1	i
CCc1cnc(N2CCC3(CC2)C(=O)Nc2cc(OC4CCCC4)c(OC)cc23)nc1	35.5µM*
C=C[C@H]1CN2CC[C@H]1C[C@@H]2CNC(=O)c1ccc2ccccc2c1	i
COCc1nnc2n1CCC(NC(=O)c1nn(C)c3ccccc13)CC2 (configuration not stated)	28.2µM*
NCCc1ccc(O)cc1	i
Cc1nnc(NC(=O)c2cccn(Cc3ccccc3)c2=O)s1	i
O=c1ccc(-c2cccs2)c2n1C[C@H]1C[C@@H]2CN(S(=O)(=O)c2cccc(C(F)(F)F)c2)C1	i
